GPR151 activ = activators of human GPR151, primary screen, cell-based, PathHunter beta-arrestin, luminescence. G-protein coupled receptor 151 (Homo sapiens), Q8TDV0. 1% of 650,000 active. activation, % at 11.2 µM. PathHunter beta-arrestin GPR151 cells; in the data active means activation above about 4.9%;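 further: 0% = median of compound wells and 100% = cells with positive control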
MITF inh = MITF inhibitors, primary screen, biochemical, AlphaScreen, human. AlphaScreen MITF homodimerization, bead proximity signal. Microphthalmia-associated transcription factor (Homo sapiens), O75030. inhibition, % at 2.6 µM. AID 1259374, 2018. 0.91% of 650,000 active; in the data active means inhibition above about 50%;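 further: 0% = vehicle wells with protein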
Target sequence (O75030 whole entry, looked up): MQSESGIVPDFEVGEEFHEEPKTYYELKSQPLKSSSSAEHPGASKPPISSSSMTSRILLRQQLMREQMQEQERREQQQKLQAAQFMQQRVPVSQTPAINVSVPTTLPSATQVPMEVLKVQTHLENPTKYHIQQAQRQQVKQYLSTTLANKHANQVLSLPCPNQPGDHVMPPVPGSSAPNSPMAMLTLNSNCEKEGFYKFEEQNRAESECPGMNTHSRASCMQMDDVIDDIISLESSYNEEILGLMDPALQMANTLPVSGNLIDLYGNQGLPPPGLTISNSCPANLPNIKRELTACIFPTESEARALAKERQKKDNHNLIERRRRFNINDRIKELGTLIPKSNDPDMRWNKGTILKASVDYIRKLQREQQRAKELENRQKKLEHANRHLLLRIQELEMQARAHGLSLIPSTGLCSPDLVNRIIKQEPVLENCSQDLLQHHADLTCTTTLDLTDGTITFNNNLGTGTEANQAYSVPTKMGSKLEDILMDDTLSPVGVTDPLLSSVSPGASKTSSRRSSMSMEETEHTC
FBW7 activator = FBW7 E3 ligase activators, primary screen, biochemical, AlphaScreen, human. F-box/WD repeat-containing protein 7 (Homo sapiens), Q969H0. normalized activity (activation), % at 26.1 µM. AlphaScreen FBW7–phospho-cyclin E peptide binding, activator screen. 0.13% of 650,000 active; in the data active means normalized activity above about 1.9%;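 further: purified mutant Fbw7 with reduced substrate affinity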
TEAD-YAP inh = TEAD-YAP interaction inhibition, primary screen, TEAD-YAP interaction inhibitor project, luminescence, HEK-TIYL cells | inhibition, % at 9.12 µM | TEAD-Gal4/YAP UAS-luciferase luminescence | 1.4% of 640,000 active; in the data active means inhibition above about 32%;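 further: 0% = median of test compound wells and 100% = reference inhibitor wells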
MITF inh conf = MITF inhibitors, retest of hits, confirmation, biochemical, AlphaScreen, triplicate. shares compounds with MITF inh. AlphaScreen MITF homodimerization, biotin/His-MITF beads. inhibition, % at 2.6 µM. 16% of 4,700 active;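 active means inhibition above a cutoff derived from the DMSO control wells, cut at about 28% in these data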;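 further: 0% = MITF dimer wells with DMSO only; inhibitors lower the bead chemiluminescence by keeping MITF from dimerizing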
AlphaScreen DR = AlphaScreen optical interference compounds, dose response, counter-screen, biochemical, HTS; AID 1259373, 2018; AlphaScreen optical interference counterscreen, cell-free; shares compounds with MITF inh; IC50, µM; 6% of 480 active; call rule not given here
AS interf ctr = AlphaScreen optical interference compounds, counter-screen for MITF inhibitor project, biochemical, triplicate | shares compounds with MITF inh | LysRS AlphaScreen counterscreen, signal interference | inhibition, % at 2.6 µM | 7.6% of 4,700 active | AID 1259376, 2018;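 active means inhibition above a cutoff derived from the DMSO control wells, cut at about 30% in these data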
The depositor's hits bear a star; . = no result given. This is a sample that favours compounds with a hit; in the whole collection about 3.4% have one here.

SMILES	GPR151 activ	MITF inh	FBW7 activator	TEAD-YAP inh	MITF inh conf	AS interf ctr	others
CCc1ccc(NC(=O)c2ccc(F)c(S(=O)(=O)N3CCN(c4ccccc4)CC3)c2)cc1	0	13	0	-1	.	.
Cc1ccsc1/C=N/Nc1nc(=O)[nH]nc1C	-6	60*	0	25	34*	100*
Cn1c(COc2ccc(Br)cc2)n[nH]c1=S	0	7	0	1	.	.
CC(C)[C@@H](CO)Nc1ccc2ncc(-c3ccc(N(C)C)cc3)n2n1	-1	-8	-1	-4	.	.
O=C(CC(NCc1ccccn1)C(=O)O)Nc1ccc(Oc2ccccc2)cc1 (stereo not given)	2	90*	0	2	95*	100*
Clc1ccc(CN2CCN(Cc3c[nH]c4ccccc34)CC2)cc1	-1	75*	0	-9	84*	9	AlphaScreen DR=>5.9
Cc1cccc(CNC(=O)C2CC23CCN(C(=O)c2c(-c4ccccc4)noc2C)CC3)n1 (stereo not given)	1	80*	0	4	-1	-1
CC(C)(C)NC(=O)c1cc(-c2ccco2)[nH]n1	-2	7	0	0	.	.
COc1ccccc1CNS(=O)(=O)c1ccc(F)c(C(=O)Nc2cc(C)ccc2C)c1	-1	11	1	-11	.	.
OC1/C(=C/c2ccc3c(c2)OCO3)Oc2ccccc21 (stereo not given)	1	53*	0	-2	-5	-4
NC(=O)c1ccccc1NC(=O)CCSCCC(=O)Nc1ccccc1C(N)=O	1	4	0	11	.	.
CCOc1cccc(/C=N/NC(=O)c2ccc(C)cc2C)c1O	0	-4	-1	0	.	.
Cc1cc(N2C3CCC2CC(O)(c2ccc(F)cc2)C3)nc(N)n1 (stereo not given)	-1	-19	0	8	.	.
Cc1ccc(Nc2nnc(SCC(=O)NC(C)(C)C)s2)c(C)c1	0	-2	0	0	.	.
COc1cccc(CN2CCN(Cc3cccc4ccccc34)CC2)c1OC	-1	82*	0	-2	18	22
O=C(Cn1cc2c(n1)CCCC2)NCCCN1CCCCC1	1	0	1	2	.	.
COc1ccc(CN2CCN(S(C)(=O)=O)CC2)cc1	1	57*	0	20	-2	-8
Cc1cccc(N2C(=O)c3cc([N+](=O)[O-])cc4cc([N+](=O)[O-])cc(c34)C2=O)c1	-1	18	-1	-17	.	.
COc1ccc(N(C(=O)/C=C/c2ccccc2)C2=CC3CCC(C2)N3C)cc1 (stereo not given)	-3	56*	0	-33	9	11
CN(CC(=O)Nc1c2c(nc3ccccc13)CCC2)Cc1ccccc1	2	71*	0	-5	11	9
Cc1ccc2oc(-c3cc(N)ccc3O)nc2c1	-8	7	0	-35	.	.
N#CC1=C(N)N(c2ccc(F)cc2)C2=C(C(=O)CCC2)C1c1ccc(F)cc1 (stereo not given)	0	8	0	-1	.	.
c1ccc(-c2ccc(OCCCn3cncn3)cc2)cc1	0	61*	0	-27	7	12
On1cc(Cl)cc(Cl)c1=NCCCN1CCOCC1	-1	4	0	-4	.	.
Cc1ccoc1C(=O)NCCNC(=O)c1occc1C	0	7	0	1	.	.
SMILES	GPR151 activ	MITF inh	FBW7 activator	TEAD-YAP inh	MITF inh conf	AS interf ctr	others
O=C(O)c1cc2ncc(-c3n[nH]c(-c4cnc5cc(C(=O)O)nn5c4)c3[N+](=O)[O-])cn2n1	1	68*	-1	-9	58*	-15	AlphaScreen DR=>6.5
CCOc1cc(CN2CCN(C3CCCCC3)CC2)ccc1OC	0	64*	0	-2	6	18
COc1cc(OC)c(OC)cc1CN1CCN(Cc2cccc(Br)c2)CC1	1	73*	0	13	11	22
Cc1ccc(Cl)c(OCCCN2CCOCC2)c1	0	55*	0	-13	13	14
COc1ccc(NC(C)=O)cc1NS(=O)(=O)c1ccccc1C(F)(F)F	3	-8	0	3	.	.
O=C(NCCO)/C(=C/c1ccc(-c2ccc([N+](=O)[O-])cc2)o1)NC(=O)c1ccccc1	0	-4	0	4	.	.
Cc1ccc(S(=O)(=O)N2CCN(Cc3ccccc3Cl)CC2)cc1	3	57*	0	-14	-4	-7
CCCCOC(=O)c1ccc(NC(=O)C(Cl)(Cl)Cl)cc1	1	-12	0	-31	.	.
COCCN1CCCc2ccc(NC(=O)c3ccc(C)cc3)cc21	-2	54*	1	-54	7	2
O=C1NC(c2ccccc2)=C([N+](=O)[O-])C(c2cccc(F)c2)N1 (stereo not given)	2	76*	0	12	-5	-8
COC(=O)c1ccc2nc(-c3ccc(S(C)(=O)=O)cc3)cn2c1	-2	2	0	-30	.	.
CC(C)Sc1nc2c(c(=O)[nH]1)C(c1ccccc1)C1=C(CCCC1=O)N2 (stereo not given)	-1	0	0	-5	.	.
COc1ccc(C2CC(=O)N3CN(c4ccccc4)CSC3=C2C#N)cc1 (stereo not given)	-1	-13	0	15	.	.
c1ccc(OCc2nc3ccccc3n2CC2CCN(Cc3ccccn3)CC2)cc1	0	90*	-1	5	15	23
O=C(c1ccccc1F)N1CCN(Cc2ccncc2)CC1	1	73*	0	8	-13	-3
NC(=O)c1ccc(Nc2nccc(-c3ccccc3)n2)cc1	-4	-12	1	23	.	.
CCSc1nc(O)cc(=O)n1-c1ccccc1OC	-1	11	0	10	.	.
COC(=O)C1=CN(C2CC2)C=C(C(=O)OC)C1c1cccc(O)c1	2	-17	0	10	.	.
COc1ccccc1NC(=O)Cn1cnc2sc(C(=O)N3CCN(c4ccccc4)CC3)c(C)c2c1=O	-1	12	0	5	.	.
CCN(CCN(C)C)Cc1cccc(Cl)c1Cl	-1	75*	0	4	-4	0
CN(CCc1ccccn1)Cc1ccc2c(c1)OCO2	0	63*	0	4	8	15
c1coc(CN2CCN(C3CCCCCC3)CC2)c1	1	74*	0	12	0	5
O=C(c1ccc(F)cc1)N1CCN(Cc2cccnc2)CC1	-1	72*	0	1	8	6
CCOC(CCCNc1ncnc2sccc12)OCC	2	6	0	25	.	.
CC(C(O)c1ccccc1)N(C)CC(=O)Nc1c2c(nc3ccccc13)N(C)CC2 (stereo not given)	0	67*	0	-1	13	27

Screening data from PubChem.
